# Shown are actives, neighbours in structure and some others; about 3.4% of the full set was active somewhere.
# Mcl-1 Bim block: inhibitors of Bim-Mcl-1 interaction, human | Q07820 | Bead-based flow cytometry, Bim peptide-Mcl-1 binding | inhibition, % at 10 µM | hit rate 0.1% among 190,000 | AID 1009; in the data active = inhibition above about 40%;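 also: 0% = no compound tracer wells and 100% = peptide blocker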
# Mcl1-Bid inh: disrupts binding of human Mcl-1 to Bid peptide. Q07820. TR-FRET Mcl-1/Bid-Dy647 peptide binding, 1536-well. inhibition, % at 21.7 µM. hit rate 0.97% among 220,000;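 active = compounds that cut the binding signal by more than half at the single screening dose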;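 also: His-tagged Mcl-1 with europium anti-His antibody binding Bid BH3 peptide; 0% = Mcl-1 plus peptide wells and 100% = peptide-only wells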
# 14-3-3 Bad PPI: disrupts binding of bovine 14-3-3 zeta to phospho-Bad peptide | P63103 | TR-FRET 14-3-3zeta/Dy647-pBad peptide displacement, 1 h | inhibition, % at 21.7 µM | hit rate 0.71% among 220,000;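 active = inhibition above about 70%, limit read from the data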;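 also: 0% = full 14-3-3 plus peptide FRET controls and 100% = background without 14-3-3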
# m-calpain inh: calpain II (pig) inhibition | purified calpain II, fluorogenic peptide substrate, 30 min | inhibition, % at 16 µM | hit rate 0.37% among 220,000 | AID 1236;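 active = inhibition above about 50%, limit read from the data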
# p47phox inh: blocks human p47phox regulatory protein of NADPH oxidases. P14598. p47phox/p22phox peptide binding, fluorescence polarization, 2 h. inhibition, % at 24.7 µM. hit rate 0.53% among 220,000;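 active = inhibition above about 30%, limit read from the data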;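 also: 0% = p47phox with labelled peptide and 100% = labelled peptide alone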
# Target sequence (P14598 whole entry, looked up): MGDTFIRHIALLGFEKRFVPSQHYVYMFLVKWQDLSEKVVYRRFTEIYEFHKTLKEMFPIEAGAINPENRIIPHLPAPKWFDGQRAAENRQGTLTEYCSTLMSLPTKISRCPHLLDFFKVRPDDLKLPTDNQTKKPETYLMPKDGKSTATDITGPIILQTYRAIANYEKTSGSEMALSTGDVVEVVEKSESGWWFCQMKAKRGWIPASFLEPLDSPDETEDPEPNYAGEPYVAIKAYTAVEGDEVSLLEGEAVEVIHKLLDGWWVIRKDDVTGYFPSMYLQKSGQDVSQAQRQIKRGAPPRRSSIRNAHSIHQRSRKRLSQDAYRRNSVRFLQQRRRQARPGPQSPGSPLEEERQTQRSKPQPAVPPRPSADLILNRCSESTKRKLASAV
# Mcl1-Noxa inh: disrupts binding of human Mcl-1 to Noxa peptide; inhibition, % at 21.7 µM; TR-FRET Mcl-1/Noxa peptide binding, 2 h; AID 1022; Q07820; hit rate 1.5% among 220,000;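 active = compounds that cut the protein-peptide binding signal by more than 50% relative to plate controls in a single-dose test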;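 also: His-tagged Mcl-1 with rhodamine Noxa BH3 peptide and terbium anti-His antibody; 0% = Mcl-1 plus Noxa peptide wells and 100% = peptide-only wells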
# * hit, by the source's call; i = inactive; x = no result shown; [ ] = remark or other dose.
SMILES,Mcl-1 Bim block,Mcl1-Bid inh,14-3-3 Bad PPI,m-calpain inh,p47phox inh,Mcl1-Noxa inh
CCC(=O)Nc1ccc(C(=O)Cn2nc(C(=O)O)c3ccccc3c2=O)cc1,0,-20,-6,-319,-18,56*
Cc1ccc(S(=O)(=O)NC(CC(=O)NCC2CCCO2)c2ccccc2)cc1 (stereo unspecified),-4,-25,-4,-2,-2,0
O=C(CCC1CCCCC1)NNC(=O)c1cnccn1,0,-27,0,8,-4,-1
COc1cccc2c3c(c(=O)[nH]c12)CCC(C)(C)O3,1,-3,-4,-20,1,1
CCOC(=O)N1CCN(C(=O)COc2ccc3c(c2)C(=O)CC2(CCN(C(C)=O)CC2)O3)CC1,0,-5,95*,i,-4,-14
CCCCCCCCCC(=O)N1c2ccccc2NC(=O)C1CC(=O)Nc1ccc(C(=O)O)cc1 (stereo unspecified),x,36,5,53*,-14,27
CC1(C)CC(=O)C(C(=O)C2CCN(S(=O)(=O)c3ccccc3)CC2)C(=O)C1,-5,-7,71*,21,-3,8
O=C(CN1CCN(C(=O)c2cccc(F)c2)CC1)NC1CCCCC1,-1,21,75*,0,-2,5
COc1ccc(C(=O)/C=C/C(=O)N(CC(=O)NC2CCCCC2)Cc2ccccc2OC)c(O)c1,0,17,5,-95,33*,11
Nc1nc2c(c(=O)[nH]1)C(c1cccc3ccccc13)C1=C(N2)c2ccccc2C1=O (stereo unspecified),4,14,4,-69,-16,94*
CC1=C(C(=O)OCC(C)C)C23C(=O)c4ccccc4C2(O1)OC(N)=C3C#N (stereo unspecified),1,-6,0,59*,-4,-18
Cc1ccccc1Nc1nc(-c2cccnc2)nc2ccccc12,0,-6,2,20,-52,11
CCOc1cccc2sc(Cl)nc12,-4,-22,-4,30,-1,12
CCCCCC(=O)NC(=S)Nc1ccc2oc(=O)ccc2c1,-5,-15,-2,20,-2,56*
COC(=O)c1sc(-c2ccc(C(C)(C)C)cc2)cc1NC(=O)CCC(=O)O,x,19,10,11,33*,27
Cc1ccc(C)c(N(C)S(=O)(=O)c2ccc3[nH]cc(C(=O)NCCN4CCOCC4)c(=O)c3c2)c1,-2,20,6,-43,0,35
O=C(Nc1ccc(S(=O)(=O)Nc2nccs2)cc1)/C(=C/c1ccccc1Cl)NC(=O)c1ccccc1,-12,-68,6,-45,-29,94*
O=C(O)CCCC(=O)NCc1c(Cl)cccc1Sc1ccc(Cl)cc1,x,10,-4,10,34*,0
CC(NC(=O)Nc1ccc([N+](=O)[O-])cc1)C(c1cccs1)N1CCCC1 (stereo unspecified),-3,-1,-12,13,-9,7
CCN(CC)S(=O)(=O)c1ccc2nnn(O)c2c1,0,8,-13,-27,-1,15
CCN1/C(=C\C=C(C(C)=O)C(C)=O)Sc2ccccc21,-2,-37,-6,5,-42,8
COc1ccc(NC(=S)N2CCN(CCN3C(=O)c4cccc5cccc(c45)C3=O)CC2)cc1,-2,6,23,51*,-2,15
Cc1ncsc1CCOC(=O)c1ccc(Cl)cc1,-6,-21,-11,4,-13,15
O=C(COc1ccccc1)Nc1ccc(Cl)cn1,-3,-7,10,10,4,7
N#C/C(=C(/O)c1ccc(-c2cccc([N+](=O)[O-])c2)o1)c1nc2ccccc2s1,-1,15,92*,-96,11,88*
SMILES,Mcl-1 Bim block,Mcl1-Bid inh,14-3-3 Bad PPI,m-calpain inh,p47phox inh,Mcl1-Noxa inh
COC(=O)c1cccc(OCC(O)Cn2ccnc2)c1 (stereo unspecified),-1,91*,-3,21,-5,9
C/C(=C/C(=O)O)C(=O)Nc1cccc(C(F)(F)F)c1,0,16,4,9,2,5
CSc1nc(=O)n2cc(C)ccc2n1,0,-10,-15,18,0,-5
Cc1cc(-c2ccccc2)nc(=O)[nH]1,-1,37,74*,-6,-5,15
Cc1cc(C)cc(C(=O)NCC(=O)OCC(=O)Nc2cccnc2Cl)c1,-1,-36,1,11,-3,-4
Cc1cc(C(=O)O)cc(Br)c1N,1,-12,0,-7,-2,2
COc1ccc(/C=C2/NC(=O)N(CC(=O)Nc3cccc(C)c3)C2=O)cc1O,-1,-18,3,16,2,11
CCCn1c(SC(C(=O)Nc2cccc(OC)c2)c2ccccc2)nc2ccccc2c1=O (stereo unspecified),-3,-5,-3,8,1,-8
COC(=O)c1ccc(OCc2cc(=O)n3ccsc3n2)cc1,-5,65*,56,-26,-8,29
COc1cccc(C(=O)Nc2cc(Cl)c(O)c(Cl)c2)c1,x,-56,-3,7,-7,98*
CC(NC(=O)Cc1cccs1)C(c1cccs1)N1CCOCC1 (stereo unspecified),-10,36,8,-35,-20,33
Cc1ccc(-n2cccn2)c([C@@H]2C[C@H]3CN(C)C(=O)[C@]34CCCN24)c1,-2,-12,-1,21,5,12
O=C(O)CSc1cc(C(=O)c2ccccc2O)cn2c(=O)c3c4c(sc3nc12)CCCC4,x,51*,75*,7,-19,80*
C#CCOC(=O)Nc1cc(C)n(-c2ccccc2)n1,x,-5,-18,3,-12,-13
Cc1ccc(OCC(=O)c2c[nH]c3ccccc23)c([N+](=O)[O-])n1,-2,-41,-9,-23,2,13
COc1ccc(N=c2oc3c(OC)cccc3cc2C(=O)NCc2ccco2)c(OC)c1,1,65*,17,-31,5,27
NNC(=S)Nc1cccc(-c2n[nH]c(=S)o2)c1,x,-70,-1,-28,-16,0
O=C(Cn1ccc(C(F)(F)F)n1)N/N=C/c1ccc(N2CCOCC2)cc1,-3,-33,-2,-339,-9,10
O=C(c1ccc(Oc2ccccc2)cc1)c1nc2c(n1O)CCCC2,0,-2,-1,75*,-77,0
COc1ccc(C2CC(=O)N(C)c3ccccc3S2)cc1 (stereo unspecified),0,2,-2,15,3,14
O=C(COc1ccc2c(c1)CCC2)N1CCc2ccccc21,2,90*,1,-16,-13,49
O=C(NC1(C(F)(F)F)N=C2SCCN2C1=O)c1cccnc1 (stereo unspecified),-1,-5,-13,5,1,-3
COc1ccc(CCNS(=O)(=O)c2ccc(OC)cc2)cc1,-1,-9,-5,21,-15,19
CN(C)c1ccnc2c[cH-]cc12.[Fe].c1ccc(-[c-]2[c-](-c3ccccc3)[c-](-c3ccccc3)[c-](-c3ccccc3)[c-]2-c2ccccc2)cc1 (stereo unspecified),x,-14,50,-14,90*,30
COc1ccc(-c2nn(-c3ccccc3)cc2C(=O)N/N=C/c2ccc([N+](=O)[O-])o2)cc1,0,21,-8,17,7,52*

# High-throughput results: PubChem BioAssay, several laboratories
